Measurements reported in the supplement of paper PMC3334620.
Over roughly 33,000 sequences, “E-score (-0.5 to 0.5)” has its median near -0.01; the highest 2% begin near 0.26. Many of the other results were omitted from the sample, so the highest values are more common in it than they were.

Each sequence was assayed against Ste12 (UniProt P13574) (assay: PBM E-score (8-mer binding enrichment) (E-score (-0.5 to 0.5)); higher = stronger / more preferred TF binding). Details: protein concentration: 200 nM; construct: GST-DNA-binding domain.
Protocol: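 Universal 'all 10-mer' protein binding microarrays (Agilent AMADID 015681) probed with GST-tagged S. cerevisiae TFs (full-length or DBD) made by in vitro transcription/translation (PURExpress), about 100-200 nM. Bound TF was detected with fluorescent anti-GST. Each ungapped 8-mer (which stands for itself and its reverse complement) is scored by the PBM enrichment score (E-score), a modified Wilcoxon-Mann-Whitney statistic from -0.5 to +0.5, computed with the Universal PBM Analysis Suite. Scale: above 0.35 generally sequence-specific binding.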

Sequence of UniProt P13574 (P13574 whole entry, the tested form may be a part): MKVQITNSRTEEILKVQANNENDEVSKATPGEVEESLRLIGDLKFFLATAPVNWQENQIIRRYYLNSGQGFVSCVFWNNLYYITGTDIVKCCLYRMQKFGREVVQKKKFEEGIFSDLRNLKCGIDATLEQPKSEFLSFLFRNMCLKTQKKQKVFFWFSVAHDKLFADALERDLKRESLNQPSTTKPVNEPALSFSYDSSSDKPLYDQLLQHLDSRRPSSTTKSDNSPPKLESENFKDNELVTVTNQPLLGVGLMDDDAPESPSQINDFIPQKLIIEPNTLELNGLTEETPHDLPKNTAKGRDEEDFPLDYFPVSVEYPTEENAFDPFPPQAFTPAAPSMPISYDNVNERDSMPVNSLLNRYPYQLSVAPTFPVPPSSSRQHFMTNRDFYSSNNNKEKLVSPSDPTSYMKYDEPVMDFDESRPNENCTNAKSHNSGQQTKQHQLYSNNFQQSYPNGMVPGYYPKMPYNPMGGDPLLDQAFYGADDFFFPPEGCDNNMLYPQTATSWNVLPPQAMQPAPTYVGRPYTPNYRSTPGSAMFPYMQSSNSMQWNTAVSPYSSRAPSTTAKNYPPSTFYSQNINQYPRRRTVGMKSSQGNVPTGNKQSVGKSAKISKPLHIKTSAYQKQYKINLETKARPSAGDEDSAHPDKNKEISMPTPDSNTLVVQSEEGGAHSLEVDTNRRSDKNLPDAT

Row | Sequence | PBM E-score
1 | CTGTCAAG | -0.2
2 | AACATTAT | 0.125
3 | AGTGAAAG | 0.126
4 | AACCCAGA | -0.108
5 | TCATCAAA | 0.236
6 | AAAAATCA | 0.254
7 | AACATTAA | 0.301
8 | CGAAAAAG | 0.212
9 | TATAATAA | 0.141
10 | AGTGCGGA | 0.0511
11 | GCTGAAAC | 0.485
12 | AATTGAAC | -0.0364
13 | CCCGCGCC | 0.168
14 | CATTTTCA | 0.273
15 | ACTTTTAC | 0.263
16 | GGTTTGAC | -0.0297
17 | GCAAACAA | 0.146
18 | CCGTTTAA | 0.135
19 | ATAACAGA | 0.115
20 | CTCCACAA | 0.00925
21 | AATTTAAA | 0.269
22 | AAAGTCGT | -0.0472
23 | AAATATAC | 0.225
24 | ACAATTAT | 0.212
25 | AAGAAGAG | -0.00818

Row | Sequence | PBM E-score
26 | GCTGTGAA | -0.0834
27 | CCACAAGG | -0.107
28 | GCAATCCC | 0.0206
29 | AGTAGAAC | -0.0785
30 | AGGATTGC | -0.025
31 | ATAGTTTA | 0.0232
32 | ATTATTTA | 0.281
33 | GTGTAACA | 0.319
34 | ATCATTAG | 0.0954
35 | ATAAAGAC | -0.0448
36 | AACGAAAG | 0.0635
37 | GCCCTGGA | -0.235
38 | AAGTAACG | 0.141
39 | CTTGCGAC | -0.128
40 | GATCAACA | -0.0858
41 | GGTCCTGA | -0.163
42 | ATTTAACA | 0.181
43 | CATTTCAC | 0.099
44 | ATTAATCA | 0.145
45 | CTAAAACA | 0.355
46 | ACAAAAAG | 0.125
47 | AGGGGAGA | -0.0864
48 | ACTATAAC | -0.0368
49 | AGAAAACG | 0.0569
50 | ACGTAAAA | 0.161

Row | Sequence | PBM E-score
51 | ATATTATA | 0.18
52 | CGAAGACG | -0.13
53 | ATTTCGGA | 0.181
54 | AGACGCGG | 0.0721
55 | ATTACAAA | 0.165
56 | CTGCAAGC | -0.141
57 | ATGTCTAA | 0.0254
58 | CATTTAAA | 0.277
59 | CCCTGTTC | -0.243
60 | CGTTAAAG | 0.0915
61 | CTATCGCA | -0.0857
62 | CCTATAGA | 0.00311
63 | CCCATAAA | -0.0663
64 | GTTTAATA | 0.179
65 | CTGTTTTC | 0.0946
66 | ATCTAAAA | 0.285
67 | TACCAGCA | -0.0129
68 | TATTAATA | 0.336
69 | CTTCGCTC | -0.224
70 | ATAAAGTC | 0.167
71 | ATCATAAG | 0.0492
72 | AGTAAACA | 0.0888
73 | CCCCCCTC | -0.244
74 | AATGTTTC | 0.318
75 | AGGCCAGC | -0.157

Row | Sequence | PBM E-score
76 | CAAACACC | 0.121
77 | GTGAACGA | 0.047
78 | ACACAAAA | 0.26
79 | AATCTAGG | 0.0839
80 | AGAAATAA | 0.207
81 | ATATTATC | 0.181
82 | ACTCAAAA | 0.165
83 | TTAATAAA | 0.344
84 | CAAAAATC | 0.123
85 | ATATAAAG | 0.171
86 | TAAACACA | 0.175
87 | CGTTACAA | 0.314
88 | GGTTAAAA | 0.256
89 | CGTCGCCC | -0.121
90 | ACTGGGTG | -0.107
91 | TAATTAGA | 0.161
92 | GTGATAAA | 0.131
93 | CATATATC | 0.0851
94 | GGTTACAC | -0.0834
95 | GGGGTTCA | -0.0134
96 | AATAATAG | 0.0434
97 | AGTTTCTC | -0.0852
98 | GGTATACA | -0.0232
99 | AAACACAA | 0.291
100 | AAAAATAC | 0.25

Row | Sequence | PBM E-score
101 | GAAACCTC | 0.318
102 | TGTGGAAA | 0.286
103 | ACAAACCA | 0.00217
104 | AGGTTTCG | 0.144
105 | ACTGTTTA | 0.165
106 | GGCAAAAA | 0.346
107 | AATATAAT | 0.138
108 | CTTTATAA | 0.153
109 | ACTCTGAA | 0.177
110 | ATTTCAAG | 0.0717
111 | ATGTTTTC | 0.172
112 | AACTATCA | 0.262
113 | TATACAAA | 0.127
114 | AATTTATG | 0.205
115 | AAGGCGGC | -0.0929
116 | AGCGCGGC | 0.0144
117 | TATAAACA | 0.114
118 | ATGGTTTG | 0.0887
119 | CCCCAAGC | 0.176
120 | TCACAGGA | 0.122
121 | GGAGGACA | -0.106
122 | AAAAAGCC | 0.229
123 | CTCTGAAA | 0.294
124 | ATCTTCAC | 0.145
125 | GAGAGAGA | -0.0897

Row | Sequence | PBM E-score
126 | CAATTTAA | 0.2
127 | CGGTTTGC | 0.0736
128 | CTGTTTTA | 0.308
129 | TATTAAAA | 0.341
130 | AAGCAGTG | 0.0293
131 | CAACTGTA | -0.0454
132 | AGCTAGTC | -0.133
133 | AAACCGCC | 0.212
134 | AACTTTAT | 0.165
135 | TATTTCAA | 0.282
136 | GAAACCAA | 0.355
137 | CTCTTAAG | -0.0926
138 | CGTATCAA | 0.088
139 | AAACAGTG | 0.309
140 | CTATTAAA | 0.219
141 | GCCGAAAC | 0.178
142 | TTGCAAAA | 0.242
143 | AACAATTC | 0.124
144 | CCCCTAGG | -0.254
145 | AATGTTAA | 0.102
146 | GTGAAAAC | 0.0815
147 | GCGACCCC | 0.0725
148 | AGAGGGAG | -0.106
149 | CGCTCGAA | -0.0852
150 | ACGCTGCC | -0.108

Row | Sequence | PBM E-score
151 | TATTGGAA | -0.00217
152 | AATTCATG | 0.255
153 | GAGCATAA | 0.131
154 | ATTCCTAG | 0.0776
155 | TCCCGCCA | 0.101
156 | CTTGAAAC | 0.479
157 | GCACCAGC | -0.101
158 | GCAATAAC | 0.0195
159 | ATAAATGA | 0.189
160 | TTAAATAA | 0.249
161 | GGCGAGGA | -0.178
162 | AAACATTC | 0.12
163 | ATGAGAAC | 0.118
164 | CAAACGAA | 0.101
165 | GCTTCCAC | -0.11
166 | CGACGCAG | -0.237
167 | ATCATAAA | 0.0612
168 | CCGGCTAC | 0.0776
169 | GAGCCAGA | -0.0414
170 | AGGGTGGA | -0.218
171 | CCCTGACA | -0.0188
172 | CGCTAACC | -0.0284
173 | CTGAAATA | 0.202
174 | AACATTTC | 0.0303
175 | ATCTCTCG | -0.0464

Row | Sequence | PBM E-score
176 | CTCCCCGA | 0.0416
177 | ATCGAAAC | 0.324
178 | ACAGAAGC | -0.0242
179 | ATTAAACC | 0.156
180 | ATAAAACA | 0.368
181 | CCCACCCC | 0.391
182 | GACCTCAC | -0.15
183 | TGAAACAA | 0.493
184 | TGAAAAAA | 0.293
185 | CGTCCTAC | -0.0953
186 | ATATCATC | 0.141
187 | GTTATAAA | 0.218
188 | AACTATTA | 0.0788
189 | GACTAGGA | -0.047
190 | GGGGAAAA | 0.112
191 | GAAACGTA | 0.325
192 | ATTTAAGG | 0.00576
193 | CCCACATC | -0.0169
194 | ATATGAAA | 0.346
195 | AAAACGTC | 0.134
196 | CAAACCTA | 0.0393
197 | CAACAGTG | 0.104
198 | TATGGACA | -0.00254
199 | GTGTGAAA | 0.307
200 | GTGCGCAA | -0.0274

Row | Sequence | PBM E-score
201 | CCCGTTGC | -0.145
202 | ATACATAT | 0.294
203 | CCTTATTA | 0.187
204 | CATTCATC | 0.125
205 | CCCGCCCC | 0.32
206 | ACAATATA | 0.271
207 | CAGCAGCC | -0.0193
208 | ATAAAACG | 0.37
209 | AATTAATG | 0.232
210 | AGTAAAAC | 0.168
211 | TAACATGA | 0.098
212 | ACTTATTA | 0.264
213 | AGCCAGAC | -0.132
214 | CCATTTTC | 0.0892
215 | CTAGTGTA | 0.129
216 | AAGATTGC | -0.0392
217 | CCTCTACG | -0.283
218 | AACGACCC | -0.126
219 | AGTCTGCA | -0.122
